Results as given in PubChem BioAssay (NCI).
This is part of a sample that, as a whole, favours compounds with a hit. Of some 79,000 tested, about 15% had one in any assay. Active and inactive are the calls of the source. Rule as the data show it: active = growth inhibition above about 70%; inactive = the rest.

Tests used:
[1] = NCI Yeast Anticancer Drug Screen. Data for the rad52 strain (AID 147);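 also: 0% = growth of vehicle-treated control cultures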; details: S. cerevisiae rad52 mutant growth inhibition, stronger effect = higher value
Summary of the method: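 Growth of repair-deficient yeast cells was compared between compound-treated and vehicle-treated cultures to give percent inhibition.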

[2] = NCI Yeast Anticancer Drug Screen. Data for the wt1 strain (AID 149);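 also: 0% = growth of vehicle-treated wt1 cultures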; details: S. cerevisiae wt1 strain (SPY 50644) growth inhibition, stronger effect = higher value
Summary of the method: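 The wt1 strain was treated with compounds, and growth was compared with vehicle-treated cultures to give inhibition.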

[3] = NCI Yeast Anticancer Drug Screen. Data for the rad50EPP+ strain (AID 151);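 also: 0% = growth of vehicle-treated control cultures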; details: S. cerevisiae rad50 mutant strain, stronger effect = higher value
Summary of the method: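 Measured: growth inhibition of rad50EPP+ yeast. Reference: vehicle-treated controls. Screen uses strains with defined genetic alterations in DNA damage repair or cell cycle control.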

[4] = NCI Yeast Anticancer Drug Screen. Data for the rad50 strain (AID 155);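 also: 0% = growth of vehicle-only cultures of the same strain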; details: S. cerevisiae rad50 strain growth inhibition, stronger effect = higher value
Summary of the method: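 Cells are treated with compound, grown, and their growth is then scored against vehicle-only cultures of the same repair-deficient yeast strain.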

[5] = NCI Yeast Anticancer Drug Screen. Data for the mec2-1 strain (AID 157); details: S. cerevisiae mec2-1 strain, stronger effect = higher value
Summary of the method: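 Compounds were applied to mec2-1 yeast cells. Their growth was then compared with that of vehicle-treated cultures to give growth inhibition.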

[6] = NCI Yeast Anticancer Drug Screen. Data for the rad14 strain (AID 159);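 also: 0% = growth of vehicle-treated control cultures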; details: S. cerevisiae rad14 strain growth inhibition, stronger effect = higher value
Summary of the method: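 Readout: yeast growth inhibition, referenced to vehicle-only cultures. Strain bears a defined alteration in DNA damage repair.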

[7] = NCI Yeast Anticancer Drug Screen. Data for the sgs1 mgt1 strain (AID 161);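 also: 0% = growth of cultures given vehicle only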; details: S. cerevisiae sgs1 mgt1 strain, stronger effect = higher value
Summary of the method: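 Compounds are added to genetically altered yeast, and growth is compared with cultures given vehicle alone to give percent inhibition.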

[8] = NCI Yeast Anticancer Drug Screen. Data for the CLN2oe strain (AID 163);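 also: 0% = growth of vehicle-only control cultures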; details: S. cerevisiae CLN2oe strain, stronger effect = higher value
Summary of the method: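 Cells of an engineered yeast line with disturbed cell-cycle regulation are treated with compound. Inhibition of growth is then calculated relative to the vehicle-treated reference.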

[9] = NCI Yeast Anticancer Drug Screen. Data for the cln2 rad14 strain (AID 165);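 also: 0% = growth equal to vehicle treated cultures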; details: S. cerevisiae cln2 rad14 strain, stronger effect = higher value
Summary of the method: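 Strain: cln2 rad14 yeast, altered in cell cycle control and DNA damage repair. Read-out: growth inhibition vs vehicle.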

[10] = NCI Yeast Anticancer Drug Screen. Data for the bub3 strain (AID 167); details: S. cerevisiae bub3 mutant strain, stronger effect = higher value
Summary of the method: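 Part of a panel of yeast mutants defective in DNA damage repair or cell cycle regulation. Each strain is grown with compound, and inhibition is calculated relative to solvent-treated cultures.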

[11] = NCI Yeast Anticancer Drug Screen. Data for the wt2 strain (AID 169);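 also: 0% = growth of vehicle-treated yeast cultures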; details: S. cerevisiae wt2 strain growth inhibition, stronger effect = higher value
Summary of the method: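 Growth of compound-treated yeast is measured and expressed as inhibition relative to vehicle-only controls.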

[12] = NCI Yeast Anticancer Drug Screen. Data for the sgs1 strain (AID 173);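 also: 0% = growth of vehicle-only control cultures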; details: S. cerevisiae sgs1 mutant, stronger effect = higher value
Summary of the method: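 Strain with an altered DNA repair or cell cycle pathway exposed to compound. Growth then measured. Value = inhibition versus vehicle control.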

[13] = NCI Yeast Anticancer Drug Screen. Data for the mlh1 rad18 strain (AID 175); details: S. cerevisiae mlh1 rad18 strain growth inhibition, stronger effect = higher value
Summary of the method: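 A repair-deficient yeast strain is exposed to test compound, and growth is scored relative to vehicle-treated controls.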

[14] = NCI Yeast Anticancer Drug Screen. Data for the rad18 strain (AID 177); details: S. cerevisiae rad18 mutant growth inhibition, stronger effect = higher value
Summary of the method: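 DNA-repair-defective yeast; compound treatment; growth inhibition scored against vehicle.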

[15] = NCI Yeast Anticancer Drug Screen. Data for the mlh1 strain (AID 171);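 also: 0% = growth of vehicle-treated control cultures of the same strain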; details: S. cerevisiae mlh1 strain growth inhibition, stronger effect = higher value
Summary of the method: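 Test agents were incubated with yeast bearing a defined DNA damage repair or cell cycle control alteration; values are growth inhibition normalised to vehicle-treated cultures.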

[16] = at 5.0 µM (retest, dose inferred, filed as 0.5)
[17] = at 50.0 µM (retest, dose inferred, filed as 5.0)

Measured: growth inhibition

O=C1OC2C(O)COC2(OCc2c[nH]c3ccccc23)C1O (stereo unspecified) (tested in a mixture with another compound)
active: [1]; at 100.0 µM 84% | [2]; at 100.0 µM 88% | [4]; at 100.0 µM 95% | [5]; at 100.0 µM 91% | [6]; at 100.0 µM 95% | [10]; at 100.0 µM 92% | [11]; at 100.0 µM 75% | [12]; at 100.0 µM 92% | [13]; at 50.0 µM 88.9% | [14]; at 100.0 µM 96%
inactive: [1]; at 1.2 µM -2% | [1]; at 3.7 µM -1% | [1]; at 11.0 µM 1% | [1]; at 33.0 µM 24% | [2]; at 1.2 µM -1% | [2]; at 3.7 µM -1% | [2]; at 11.0 µM 0% | [2]; at 33.0 µM 12% | [3]; at 1.2 µM -5% | [3]; at 3.7 µM 3% | [3]; at 11.0 µM 7% | [3]; at 33.0 µM 14% | [3]; at 100.0 µM 15% | [4]; at 1.2 µM 2% | [4]; at 3.7 µM 5% | [4]; [16] 1% | [4]; at 11.0 µM 19% | [4]; at 33.0 µM 26% | [4]; [17] 15% | [4]; at 50.0 µM 66.4% | [5]; at 1.2 µM 0% | [5]; at 3.7 µM 1% | [5]; [16] -3% | [5]; at 11.0 µM 1% | [5]; at 33.0 µM 12% | [5]; [17] 22% | [5]; at 50.0 µM 49.1% | [6]; at 1.2 µM -2% | [6]; at 3.7 µM 2% | [6]; at 11.0 µM 4% | [6]; at 33.0 µM 30% | [7]; [16] -3% | [7]; [17] 48% | [7]; at 50.0 µM 66.5% | [8]; at 1.2 µM 1% | [8]; at 3.7 µM 1% | [8]; at 11.0 µM 0% | [8]; at 33.0 µM 9% | [8]; at 100.0 µM 54% | [9]; [16] -2% | [9]; [17] 36% | [9]; at 50.0 µM 42.4% | [10]; at 1.2 µM 0% | [10]; at 3.7 µM 3% | [10]; [16] -1% | [10]; at 11.0 µM 3% | [10]; at 33.0 µM 22% | [10]; [17] 46% | [10]; at 50.0 µM 6.5% | [11]; at 1.2 µM -2% | [11]; at 3.7 µM 7% | [11]; at 11.0 µM 0% | [11]; at 33.0 µM 5% | [12]; at 1.2 µM -1% | [12]; at 3.7 µM 0% | [12]; at 11.0 µM 3% | [12]; at 33.0 µM 43% | [13]; [16] -3% | [13]; [17] 26% | [14]; at 1.2 µM 0% | [14]; at 3.7 µM 2% | [14]; at 11.0 µM 9% | [14]; at 33.0 µM 68%

Nc1cc(S(N)(=O)=O)ccc1SSc1ccc(S(N)(=O)=O)cc1N
active: [1]; at 100.0 µM 81% | [3]; at 33.0 µM 79% | [3]; at 100.0 µM 93% | [4]; at 50.0 µM 71.6% | [4]; at 100.0 µM 71% | [6]; at 100.0 µM 89% | [15]; at 100.0 µM 75% | [12]; at 100.0 µM 82% | [13]; at 50.0 µM 73% | [14]; at 100.0 µM 78%
inactive: [1]; at 1.2 µM 1% | [1]; at 3.7 µM 10% | [1]; at 11.0 µM 21% | [1]; at 33.0 µM 50% | [2]; at 1.2 µM 1% | [2]; at 3.7 µM -2% | [2]; at 11.0 µM 0% | [2]; at 33.0 µM 12% | [2]; at 100.0 µM 51% | [3]; at 1.2 µM -2% | [3]; at 3.7 µM 2% | [3]; at 11.0 µM 19% | [4]; at 1.2 µM 5% | [4]; at 3.7 µM 8% | [4]; [16] 13% | [4]; at 11.0 µM 22% | [4]; at 33.0 µM 33% | [4]; [17] 52% | [5]; at 1.2 µM 1% | [5]; at 3.7 µM 5% | [5]; [16] 9% | [5]; at 11.0 µM 12% | [5]; at 33.0 µM 29% | [5]; [17] 10% | [5]; at 50.0 µM 41.1% | [5]; at 100.0 µM 63% | [6]; at 1.2 µM 1% | [6]; at 3.7 µM -7% | [6]; at 11.0 µM 3% | [6]; at 33.0 µM 12% | [7]; [16] -7% | [7]; [17] 55% | [7]; at 50.0 µM 56.6% | [8]; at 1.2 µM 1% | [8]; at 3.7 µM -1% | [8]; at 11.0 µM 2% | [8]; at 33.0 µM 13% | [8]; at 100.0 µM 49% | [9]; [16] 16% | [9]; [17] 0% | [9]; at 50.0 µM 21.7% | [10]; at 1.2 µM -1% | [10]; at 3.7 µM 3% | [10]; [16] -21% | [10]; at 11.0 µM 9% | [10]; at 33.0 µM 21% | [10]; [17] 12% | [10]; at 50.0 µM 62.3% | [10]; at 100.0 µM 67% | [11]; at 1.2 µM -1% | [11]; at 3.7 µM -1% | [11]; at 11.0 µM 4% | [11]; at 33.0 µM 27% | [11]; at 100.0 µM 54% | [15]; at 1.2 µM 4% | [15]; at 3.7 µM 4% | [15]; at 11.0 µM 12% | [15]; at 33.0 µM 28% | [12]; at 1.2 µM 2% | [12]; at 3.7 µM 9% | [12]; at 11.0 µM 26% | [12]; at 33.0 µM 53% | [13]; [16] 5% | [13]; [17] 31% | [14]; at 1.2 µM -14% | [14]; at 3.7 µM 7% | [14]; at 11.0 µM 28% | [14]; at 33.0 µM 52%
